# Test results: PubChem BioAssay (NCI)
# This is part of a sample that, as a whole, favours compounds with a hit. Of some 79,000 tested, about 15% had one in any assay. Unmarked numbers belong to inactive results. Active and inactive are the calls of the source. Rule as the data show it: active = growth inhibition above about 70%; inactive = the rest.
# What was measured:
# [1] = NCI Yeast Anticancer Drug Screen. Data for the rad52 strain (AID 147);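 also: 0% = growth of vehicle-treated control cultures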; details: S. cerevisiae rad52 mutant growth inhibition, active compounds read high
# Summary of the method: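 Measured: yeast growth inhibition. System: strain with a defined DNA damage repair alteration. Reference: vehicle-treated control cultures.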
# [2] = NCI Yeast Anticancer Drug Screen. Data for the wt1 strain (AID 149);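 also: 0% = growth of vehicle-treated wt1 cultures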; details: S. cerevisiae wt1 strain (SPY 50644) growth inhibition, active compounds read high
# Summary of the method: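 Compounds are added to wt1 yeast cultures. Growth is then measured. Inhibition is expressed relative to vehicle-treated controls.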
# [3] = NCI Yeast Anticancer Drug Screen. Data for the rad50EPP+ strain (AID 151);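 also: 0% = growth of vehicle-treated control cultures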; details: S. cerevisiae rad50 mutant strain, active compounds read high
# Summary of the method: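 One strain with a rad50 alteration (rad50EPP+) was compound-treated, its growth then compared to that of vehicle controls.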
# [4] = NCI Yeast Anticancer Drug Screen. Data for the mgt1 strain (AID 153); details: S. cerevisiae mgt1 mutant growth inhibition, active compounds read high
# Summary of the method: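 After exposure of the mgt1 yeast mutant to compound, growth was measured and reported as inhibition compared with vehicle controls.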
# [5] = NCI Yeast Anticancer Drug Screen. Data for the rad50 strain (AID 155);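 also: 0% = growth of vehicle-only cultures of the same strain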; details: S. cerevisiae rad50 strain growth inhibition, active compounds read high
# Summary of the method: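 Inhibition values express reduced yeast growth in compound-treated cultures relative to vehicle-treated controls.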
# [6] = NCI Yeast Anticancer Drug Screen. Data for the mec2-1 strain (AID 157); details: S. cerevisiae mec2-1 strain, active compounds read high
# Summary of the method: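 Test agents were screened against the mec2-1 yeast strain, with defined DNA repair or cell cycle alteration. Growth was scored as inhibition against vehicle-only controls.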
# [7] = NCI Yeast Anticancer Drug Screen. Data for the rad14 strain (AID 159);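 also: 0% = growth of vehicle-treated control cultures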; details: S. cerevisiae rad14 strain growth inhibition, active compounds read high
# Summary of the method: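 A mutant yeast strain defective in DNA damage repair is treated with compound; inhibition of its growth is scored against untreated, vehicle-exposed cultures.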
# [8] = NCI Yeast Anticancer Drug Screen. Data for the sgs1 mgt1 strain (AID 161);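 also: 0% = growth of cultures given vehicle only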; details: S. cerevisiae sgs1 mgt1 strain, active compounds read high
# Summary of the method: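 Mutant yeast exposed to compound; growth scored against vehicle-only wells.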
# [9] = NCI Yeast Anticancer Drug Screen. Data for the CLN2oe strain (AID 163);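 also: 0% = growth of vehicle-only control cultures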; details: S. cerevisiae CLN2oe strain, active compounds read high
# Summary of the method: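 Here, growth inhibition in a cell-cycle-altered yeast strain after compound exposure was quantified against vehicle control growth.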
# [10] = NCI Yeast Anticancer Drug Screen. Data for the cln2 rad14 strain (AID 165);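 also: 0% = growth equal to vehicle treated cultures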; details: S. cerevisiae cln2 rad14 strain, active compounds read high
# Summary of the method: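 Growth of compound-exposed yeast (cln2 rad14 genotype) measured and expressed as inhibition relative to vehicle.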
# [11] = NCI Yeast Anticancer Drug Screen. Data for the bub3 strain (AID 167); details: S. cerevisiae bub3 mutant strain, active compounds read high
# Summary of the method: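 Steps: expose the mutant yeast strain to compound; grow alongside vehicle-treated cultures; measure growth; express inhibition against the vehicle cultures.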
# [12] = NCI Yeast Anticancer Drug Screen. Data for the wt2 strain (AID 169);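 also: 0% = growth of vehicle-treated yeast cultures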; details: S. cerevisiae wt2 strain growth inhibition, active compounds read high
# Summary of the method: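 Genetically defined yeast strains from a DNA-repair/cell-cycle panel were used. Compound-exposed yeast growth was measured, and the inhibition was calculated relative to vehicle treatment.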
# [13] = NCI Yeast Anticancer Drug Screen. Data for the mlh1 strain (AID 171);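 also: 0% = growth of vehicle-treated control cultures of the same strain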; details: S. cerevisiae mlh1 strain growth inhibition, active compounds read high
# Summary of the method: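 Here the genetically defined yeast mutant is grown with each compound, and the extent to which its growth falls below that of vehicle-exposed cells is reported.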
# [14] = NCI Yeast Anticancer Drug Screen. Data for the sgs1 strain (AID 173);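 also: 0% = growth of vehicle-only control cultures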; details: S. cerevisiae sgs1 mutant, active compounds read high
# Summary of the method: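 Relative growth inhibition, referenced to vehicle, was determined in a yeast strain with a defined alteration affecting DNA damage repair or cell cycle control after compound exposure.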
# [15] = NCI Yeast Anticancer Drug Screen. Data for the mlh1 rad18 strain (AID 175); details: S. cerevisiae mlh1 rad18 strain growth inhibition, active compounds read high
# Summary of the method: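 In this whole-cell yeast screen, a strain with altered DNA damage repair is challenged with compound, and its growth is measured against matched vehicle-treated controls.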
# [16] = NCI Yeast Anticancer Drug Screen. Data for the rad18 strain (AID 177); details: S. cerevisiae rad18 mutant growth inhibition, active compounds read high
# Summary of the method: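 Screen uses a yeast strain with a defined lesion in DNA damage repair; compound effect is read as loss of growth compared to untreated vehicle cultures.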
# [17] = at 5.0 µM (retest, dose inferred, filed as 0.5)
# [18] = at 50.0 µM (retest, dose inferred, filed as 5.0)
smiles,measurement,setting,value
CCCCc1cc(O)ccc1O,growth inhibition,[1]; at 1.2 µM,2%
same,growth inhibition,[1]; at 3.7 µM,13%
same,growth inhibition,[1]; at 11.0 µM,24%
same,growth inhibition,[1]; at 33.0 µM,27%
same,growth inhibition,[1]; at 100.0 µM,29%
same,growth inhibition,[2]; at 1.2 µM,-2%
same,growth inhibition,[2]; at 3.7 µM,-2%
same,growth inhibition,[2]; at 11.0 µM,0%
same,growth inhibition,[2]; at 33.0 µM,3%
same,growth inhibition,[2]; at 100.0 µM,1%
same,growth inhibition,[3]; at 1.2 µM,13%
same,growth inhibition,[3]; at 3.7 µM,34%
same,growth inhibition,[3]; at 11.0 µM,57%
same,growth inhibition,[3]; at 33.0 µM,77% (active)
same,growth inhibition,[3]; at 100.0 µM,88% (active)
same,growth inhibition,[4]; at 1.2 µM,-4%
same,growth inhibition,[4]; at 3.7 µM,-1%
same,growth inhibition,[4]; at 11.0 µM,1%
same,growth inhibition,[4]; at 33.0 µM,0%
same,growth inhibition,[4]; at 100.0 µM,10%
same,growth inhibition,[5]; at 1.2 µM,6%
same,growth inhibition,[5]; at 3.7 µM,12%
same,growth inhibition,[5]; [17],-81%
same,growth inhibition,[5]; at 11.0 µM,32%
same,growth inhibition,[5]; at 33.0 µM,54%
same,growth inhibition,[5]; [18],87% (active)
same,growth inhibition,[5]; at 50.0 µM,20.7%
same,growth inhibition,[5]; at 100.0 µM,62%
same,growth inhibition,[6]; at 1.2 µM,4%
same,growth inhibition,[6]; at 3.7 µM,2%
same,growth inhibition,[6]; [17],-37%
same,growth inhibition,[6]; at 11.0 µM,1%
same,growth inhibition,[6]; at 33.0 µM,17%
same,growth inhibition,[6]; [18],-13%
same,growth inhibition,[6]; at 50.0 µM,11.2%
same,growth inhibition,[6]; at 100.0 µM,28%
same,growth inhibition,[7]; at 1.2 µM,2%
same,growth inhibition,[7]; at 3.7 µM,3%
same,growth inhibition,[7]; at 11.0 µM,18%
same,growth inhibition,[7]; at 33.0 µM,31%
same,growth inhibition,[7]; at 100.0 µM,35%
same,growth inhibition,[8]; [17],-48%
same,growth inhibition,[8]; [18],6%
same,growth inhibition,[8]; at 50.0 µM,43.7%
same,growth inhibition,[9]; at 1.2 µM,-3%
same,growth inhibition,[9]; at 3.7 µM,1%
same,growth inhibition,[9]; at 11.0 µM,3%
same,growth inhibition,[9]; at 33.0 µM,11%
same,growth inhibition,[9]; at 100.0 µM,21%
same,growth inhibition,[10]; [17],-54%
same,growth inhibition,[10]; [18],-31%
same,growth inhibition,[10]; at 50.0 µM,19.5%
same,growth inhibition,[11]; at 1.2 µM,-9%
same,growth inhibition,[11]; at 3.7 µM,-1%
same,growth inhibition,[11]; [17],-63%
same,growth inhibition,[11]; at 11.0 µM,-5%
same,growth inhibition,[11]; at 33.0 µM,5%
same,growth inhibition,[11]; [18],3%
same,growth inhibition,[11]; at 50.0 µM,27.6%
same,growth inhibition,[11]; at 100.0 µM,19%
same,growth inhibition,[12]; at 1.2 µM,0%
same,growth inhibition,[12]; at 3.7 µM,-1%
same,growth inhibition,[12]; at 11.0 µM,1%
same,growth inhibition,[12]; at 33.0 µM,3%
same,growth inhibition,[12]; at 100.0 µM,6%
same,growth inhibition,[13]; at 1.2 µM,6%
same,growth inhibition,[13]; at 3.7 µM,-1%
same,growth inhibition,[13]; at 11.0 µM,4%
same,growth inhibition,[13]; at 33.0 µM,9%
same,growth inhibition,[13]; at 100.0 µM,4%
same,growth inhibition,[14]; at 1.2 µM,0%
same,growth inhibition,[14]; at 3.7 µM,6%
same,growth inhibition,[14]; at 11.0 µM,10%
same,growth inhibition,[14]; at 33.0 µM,24%
same,growth inhibition,[14]; at 100.0 µM,42%
same,growth inhibition,[15]; [17],-86%
same,growth inhibition,[15]; [18],42%
same,growth inhibition,[15]; at 50.0 µM,64.3%
same,growth inhibition,[16]; at 1.2 µM,3%
same,growth inhibition,[16]; at 3.7 µM,7%
same,growth inhibition,[16]; at 11.0 µM,15%
same,growth inhibition,[16]; at 33.0 µM,26%
same,growth inhibition,[16]; at 100.0 µM,31%
